Test [1] is described as follows: NCI Yeast Anticancer Drug Screen. Data for the rad50 strain (AID 155).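 Note: 0% = growth of vehicle-only cultures of the same strain.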 The settings on record: S. cerevisiae rad50 strain growth inhibition; at 50.0 µM; hits give high values. Summed up:
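Genetically altered yeast (DNA repair pathway); compound treatment; growth inhibition vs vehicle ctrl.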

Test [2] in a line: NCI Yeast Anticancer Drug Screen. Data for the mec2-1 strain (AID 157). The settings on record: S. cerevisiae mec2-1 strain, at 50.0 µM, hits give high values. Summed up:
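Cells of the genetically defined mec2-1 yeast strain are incubated with test compound. Inhibition of growth is calculated against vehicle-treated controls.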

The nature of test [3]: NCI Yeast Anticancer Drug Screen. Data for the sgs1 mgt1 strain (AID 161).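 Note: 0% = growth of cultures given vehicle only.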 The settings on record: S. cerevisiae sgs1 mgt1 strain, at 50.0 µM, hits give high values. Summed up:
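Inhibition of yeast growth, normalised to vehicle-treated controls, is reported for a strain bearing genetic alterations in DNA damage repair.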

Test [4] in a line: NCI Yeast Anticancer Drug Screen. Data for the cln2 rad14 strain (AID 165).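 Note: 0% = growth equal to vehicle treated cultures.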 The settings on record: S. cerevisiae cln2 rad14 strain, at 50.0 µM, hits give high values. Summed up: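 The screen exposed genetically defined yeast (cln2 rad14) to test compounds and scored growth inhibition relative to vehicle-treated controls.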
Test [5] can be described thus: NCI Yeast Anticancer Drug Screen. Data for the bub3 strain (AID 167). The settings on record: S. cerevisiae bub3 mutant strain, at 50.0 µM, hits give high values. Summed up:
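Yeast carrying a defined mutation is treated with each compound, and growth is compared with that of vehicle-exposed cells to give inhibition.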

Test [6] can be described thus: NCI Yeast Anticancer Drug Screen. Data for the mlh1 rad18 strain (AID 175). Conditions: S. cerevisiae mlh1 rad18 strain growth inhibition; at 50.0 µM; hits give high values. The procedure, abridged:
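Compound-treated yeast growth, normalised to vehicle controls. Strain bears defined DNA repair mutations.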

Structures are written as SMILES. Compounds without any hit were thinned out: in the full panel of roughly 79,000, 15% have a hit. Unmarked numbers belong to inactive results. Activity calls are given as the source filed them. Cut-off read from the data, not from the text of the source: active = growth inhibition above about 70%; inactive = the rest.

Regarding `CC1(c2ccc(Cl)s2)NC(=O)NC1=O` (stereo unspecified), the growth inhibition in test [1] was -1%; in test [2] it was -4.65%; in test [3] it was -6.45%; in test [4], -45.8%; in test [5] it was 1.9%; in test [6], -13.5%.
On to `CCOC(=O)[C@H]1Nc2c(cccc2[N+](=O)[O-])[C@H]2OCC[C@@H]12`, for which the growth inhibition in test [1] is -12.8%; in test [2] it was -22.3%; in test [3], -0.45%; in test [4] it was 11.4%; in test [5], -22.6%; in test [6], -26.9%.
For the molecule `CN(C)C(=S)Oc1ccc([N+](C)(C)C)cc1`, the growth inhibition in test [1] is -3.7%; in test [2] it was 3.55%; in test [3] it was 2.5%; in test [4], -4.6%; in test [5], 3.15%; in test [6], -1%.
For `Cc1ccc(S(=O)(=O)OCC(c2ccccc2)C(F)(F)F)cc1` (stereo unspecified), the growth inhibition in test [1] is -3.25%; in test [2], -14.2%; in test [3], 12.4%; in test [4], -23.7%; in test [5] it was 18.6%; in test [6], -1%.
For the molecule `CC(C#N)Nc1ccc(Oc2ccc(C(C)(C)c3ccc(Oc4ccc(NC(C)C#N)cc4)cc3)cc2)cc1` (stereo unspecified), the growth inhibition in test [1] was 6.25%; in test [2], -2.6%; in test [3], -8.3%; in test [4], 7.1%; in test [5] it was -23.6%; in test [6] it was -40.1%.
As to `CCCCCCCCCCCCCCCCS(=O)(=O)N/N=C(\c1ccc(C(C)C)cc1)N1CCOCC1`, the growth inhibition is 1.3% in test [1]; -18.4% in test [2]; 12.7% in test [3]; 9.3% in test [4]; -1.5% in test [5]; 5.75% in test [6].
For `N#C/C(=C1/Sc2c(nc[nH]c2=O)N1c1ccccc1)c1nc2ccccc2[nH]1`, the growth inhibition in test [1] was -34.6%; in test [2] it was -14.4%; in test [3] it was -51.9%; in test [4] it was -8.1%; in test [5], -40%; in test [6] it was -41.9%.
With `O=c1c2ccccc2n2n1Cc1ccccc1C2`, the growth inhibition in test [1] is 38.1%; in test [2] it was 9.1%; in test [3] it was -11.5%; in test [4] it was 6.95%; in test [5] it was 12.2%; in test [6], 59.4%.
As to `Nc1ccc(CP(=O)(O)O)cc1`, the growth inhibition is -8.4% in test [1]; 14.8% in test [2]; -3.65% in test [3]; -8.1% in test [4]; 16.1% in test [5]; 24.9% in test [6].
In the case of `Cc1[nH]c2ccc(-c3ccccc3)cc2c1CC(=O)OC(C)C`, the growth inhibition in test [1] was 97% (active); in test [2], 98.5% (active); in test [3] it was 98.2% (active); in test [4], 97.8% (active); in test [5], 98.2% (active); in test [6], 98% (active).
In the case of `NCCNC(=O)Cc1cccc2ccccc12`, the growth inhibition in test [1] was -21.1%; in test [2], -48%; in test [3], -5.15%; in test [4] it was 3.6%; in test [5], -36.5%; in test [6], -3.05%.
For `Cc1cccn2c(C)nnc12`, the growth inhibition is 3.4% in test [1]; 25.7% in test [2]; -1.35% in test [3]; 17.6% in test [4]; 28.1% in test [5]; 12.7% in test [6].
For the molecule `CCOc1ncc(C(=O)c2ccc(C)cc2)c(OCC)n1`, the growth inhibition in test [1] was -8.55%; in test [2], -20.4%; in test [3] it was -6.2%; in test [4], -58.9%; in test [5], 3.6%; in test [6] it was -20.4%.
As to `CC(C)C(=O)C(C)(C)CCc1ccccn1`, the growth inhibition in test [1] was -23.4%; in test [2], -24.8%; in test [3], -28.6%; in test [4] it was -15.8%; in test [5], -12.2%; in test [6] it was -8.35%.
With `CC1(C)COC(c2c(F)cccc2Cl)=N1`, the growth inhibition was 3% in test [1]; -13.8% in test [2]; 6.2% in test [3]; 22.4% in test [4]; 11.7% in test [5]; 13.2% in test [6].
With `CCc1cc(-c2ccc(OC)cc2)c(C#N)c(=S)n1C1OC(CO)C(O)C(O)C1O` (stereo unspecified), the growth inhibition in test [1] is 4.9%; in test [2], -3.5%; in test [3] it was 6.4%; in test [4] it was 0.7%; in test [5], 3.35%; in test [6] it was 7.7%.
Take `CN[C@H]1CCc2cc(OC)c(OC)c(OC)c2-c2ccc(O)c(=O)cc21`: the growth inhibition in test [1] is 23.8%; in test [2] it was -9.45%; in test [3] it was 24.8%; in test [4], -43.5%; in test [5], 0.3%; in test [6] it was 29.7%.
`CC(=O)OC1=C(C)C2=C3OC(=O)C(C)=C3CC[C@@]2(C)CC1`: the growth inhibition in test [1] was 3.7%; in test [2], 1.2%; in test [3], 6.85%; in test [4], 19.4%; in test [5] it was 25%; in test [6], 6.95%.
As for `CCOC(=O)C(C)(NC(=O)c1ccc(NCc2ccc3nc(NC(=O)c4ccccc4)nc(NC(=O)c4ccccc4)c3c2)cc1)C(=O)OCC`, the growth inhibition in test [1] was -4.1%; in test [2] it was -24%; in test [3] it was 7.5%; in test [4], -24.1%; in test [5] it was -16.5%; in test [6] it was -8.45%.
Turning to `CCCCCCCCOCCS(=O)(=O)O`, the growth inhibition was 13.4% in test [1]; -18.6% in test [2]; -0.15% in test [3]; -22.6% in test [4]; -10.8% in test [5]; 35.8% in test [6].
Take `OC/C=C(\I)CCCOCOCc1ccccc1`: the growth inhibition is -14.4% in test [1]; -4.35% in test [2]; -7.35% in test [3]; -18.4% in test [4]; -10.5% in test [5]; -36.2% in test [6].
